# Measurements taken from PubChem BioAssay (NCATS).
# Inconclusive results are not listed. Entries that show only a call come without a potency. Calls of active or inactive are those of the source. The call rests on the fitted dose curve; in most records, active means well fitted cell-killing curve with a large enough effect; inconclusive means small, poorly fitted or top-dose-only effect, or effect the other way; inactive means flat fitted curve, though single readings scatter.
# Test system: CAOV3
# Assay: Primary qHTS to identify gynecologic anti-cancer compounds using libraries of approved drugs and bioactive compounds (AID 1345084); further: nearly all actives have a fitted effect of over 55% in size
# Conditions: Gynecologic cancer cell panel viability, ATPlite luminescence, 48 h; series mostly up to 57.5 µM
# In short: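 Cell viability after 48 h drug treatment, ATPlite luminescence readout; five doses.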
# Potency means the concentration at half of the fitted maximal effect.
SMILES,Potency,"activity change, negative = cytotoxicity"
COc1cc(OC)c2c(=O)[nH]c(-c3cc(C)c(OCCO)c(C)c3)nc2c1,inactive,–
COc1ccc(C2=NC(c3ccc(Cl)cc3)C(c3ccc(Cl)cc3)N2C(=O)N2CCNC(=O)C2)c(OC(C)C)c1 (centres undefined),inactive,–
CCn1c(=O)c(-c2ccc(-c3cncs3)cc2Cl)cc2cnc(Nc3ccc(N4CCN(C)CC4)cc3)nc21,inactive,–
COC(=O)c1ccc2c(c1)[nH]c1ncnc(NCCCN3CCCCC3)c12,inactive,–
CN1CCN(c2ccc(Nc3cc(-c4cccc(-n5ccc6cc(C7CC7)cc(F)c6c5=O)c4CO)cn(C)c3=O)nc2)CC1,inactive,–
O=c1nc(-c2ccccn2)sc2ccccc12,inactive,–
CNc1nc(Nc2ccc(C(=O)N3CCOCC3)cc2OC)nc2[nH]cc(Cl)c12,inactive,–
Cn1cc(-c2ccc3c(c2)CCN3C(=O)Cc2cccc(C(F)(F)F)c2)c2c(N)ncnc21,inactive,–
C=C1CCC2[C@](C)(CCC[C@@]2(C)C=O)[C@H]1CC/C(C)=C/CO (some centres undefined),inactive,–
CC1(CO)CC(O)[C@]2(C(=O)O)CCC34CC3(C=CC3[C@]5(C)C(CC[C@]34C)C(C)(CO)[C@@H](O)[C@H](O)[C@@H]5O)C2C1 (some centres undefined),inactive,–
C/C=C(/C)C(=O)O[C@@H]1C[C@@H](OC(=O)CC(C)C)C2(C)C3C(=O)C=C(C)C2C3C1(C)C (some centres undefined),inactive,–
O=C(NCCCN1CCOCC1)c1cnn2c(-c3ccccc3)cc(-c3ccccc3)nc12,inactive,–
Cc1cc(OCCCS(C)(=O)=O)cc(C)c1-c1cccc(COc2ccc3c(c2)OCC3CC(=O)O)c1 (centres undefined),inactive,–
CC1=C(C(=O)OC2CCCCC2)C(c2ccc([N+](=O)[O-])cc2)C2=C(CC(C)(C)CC2=O)N1 (centres undefined),inactive,–
CC1(C)CC[C@]2(C(=O)O[C@@H]3O[C@H](CO)[C@@H](O)[C@H](O)[C@H]3O)CC[C@]3(C)C(=CCC4[C@@]5(C)CC[C@H](O[C@@H]6O[C@H](C(=O)O)[C@H](O)[C@H](O)[C@H]6O)C(C)(C)C5CC[C@]43C)[C@@H]2C1 (some centres undefined),inactive,–
CCN1CCN(Cc2ccc(C(=O)Nc3ccc(C)c(Oc4ccc5c(c4)CC(=O)N5)c3)cc2C(F)(F)F)CC1,inactive,–
CC(=O)c1c(C)cc2cccc(O)c2c1O[C@@H]1O[C@H](CO)[C@@H](O)[C@H](O)[C@H]1O,inactive,–
O=C(Nc1ccc(N(Cc2ccsc2)C(=O)Cn2nnc3ccccc32)cc1)C1CC1,inactive,–
COc1ccc(CCc2nc3cc(-c4c(C)noc4C)ccc3n2CC(C)N2CCOCC2)cc1Cl (centres undefined),inactive,–
CNc1cccc(CCOc2ccc3c(c2)CN(CC(F)(F)F)C(=O)[C@H](CC(=O)O)C3)n1,inactive,–

SMILES,Potency,"activity change, negative = cytotoxicity"
CC(C)(O)c1ccn2c(-c3ccc(F)c(-c4ccc(F)cc4C#N)c3)cnc2c1F,inactive,–
Cc1[nH]c2ccccc2c1CCNCc1ccc(/C=C/C(=O)NO)cc1,1000 nM (active),–
C[C@@H]1O[C@@H](O[C@H]2[C@@H]3C=CO[C@@H](O[C@@H]4O[C@H](CO)[C@@H](O)[C@H](O)[C@H]4O)[C@@H]3[C@@]3(CO)O[C@@H]23)[C@H](O)[C@H](OC(=O)/C=C/c2ccccc2)[C@H]1O,inactive,–
C=C1C(=O)OC[C@@H]1C/C=C(\C)CC1CC(C)C(=O)O1 (some centres undefined),inactive,–
COc1ccc(S(=O)(=O)n2cnc3cc(C)c(C)cc32)cc1,inactive,–
C[C@@H]1O[C@@H](O[C@H]2CC[C@@]3(C)C(CC[C@]4(C)C3CC=C3[C@@H]5CC(C)(C)CC[C@]5(C(=O)O[C@@H]5O[C@H](CO)[C@@H](O)[C@H](O)[C@H]5O)CC[C@]34C)[C@]2(C)CO)[C@H](O)[C@H](O[C@@H]2O[C@H](CO)[C@@H](O)[C@H](O)[C@H]2O)[C@H]1O (some centres undefined),–,-0.291% [at 11.6 µM] (inactive)
CCCOc1ccc(S(=O)(=O)N2CCN(CCO)CC2)cc1-c1nc2c(CCC)cn(CC)c2c(=O)[nH]1,inactive,–
COc1ccc(CCCN2CCC(COC(c3ccccc3)c3ccccc3)CC2)cc1,inactive,–
CCNc1nc(Nc2cc(F)c(C(=O)N3CCOCC3)cc2OC)ncc1C(F)(F)F,inactive,–
CC(=O)O[C@@H]1[C@@H](OC(C)=O)[C@H](C)O[C@@H](O[C@H]2[C@@H]3C=CO[C@@H](O[C@@H]4O[C@H](CO)[C@@H](O)[C@H](O)[C@H]4O)[C@@H]3[C@@]3(CO)O[C@@H]23)[C@@H]1OC(=O)/C=C/c1ccccc1,inactive,–
OC(c1ccc(-c2ccc(CN3CCN(Cc4ccncc4)CC3)cc2)c(F)c1)(C(F)(F)F)C(F)(F)F,inactive,–
O=C(Nc1ccccc1)N1CCN(c2nc(-c3ccccc3)ns2)CC1,inactive,–
Cc1cc(N2CCOCC2)ccc1Nc1nc(NC2CCCCC2)c2[nH]cnc2n1,inactive,–
O=C(O)CCc1nccc2c1[nH]c1ccccc12,inactive,–
O=c1[nH]c2ccc(C#CCN3CCC(Cc4ccccc4)CC3)cc2[nH]1,inactive,–
COC1=CC(=O)O/C1=C(/OC)[C@@H]1O[C@H]1c1ccccc1,inactive,–
O=C(Nc1ccc(-c2ccnc(Nc3ccc(N4CCOCC4)cc3)n2)cc1)C1CCCN1 (centres undefined),inactive,–
CCCCC1CCN(CCCN2C(=O)CCc3ccccc32)CC1,inactive,–
O=C(NCc1cccs1)c1cc2nc(-c3ccco3)cc(C(F)(F)Cl)n2n1,inactive,–
